# PLAP activator – activates human placental alkaline phosphatase | P05187 | purified PLAP enzyme, luminescent substrate read-out; active compounds read high | activation fold at 20 µM | 96,000 compounds, 1.2% hits | AID 696; in the data active = activation fold above about 2
# Target sequence (P05187 whole entry, looked up): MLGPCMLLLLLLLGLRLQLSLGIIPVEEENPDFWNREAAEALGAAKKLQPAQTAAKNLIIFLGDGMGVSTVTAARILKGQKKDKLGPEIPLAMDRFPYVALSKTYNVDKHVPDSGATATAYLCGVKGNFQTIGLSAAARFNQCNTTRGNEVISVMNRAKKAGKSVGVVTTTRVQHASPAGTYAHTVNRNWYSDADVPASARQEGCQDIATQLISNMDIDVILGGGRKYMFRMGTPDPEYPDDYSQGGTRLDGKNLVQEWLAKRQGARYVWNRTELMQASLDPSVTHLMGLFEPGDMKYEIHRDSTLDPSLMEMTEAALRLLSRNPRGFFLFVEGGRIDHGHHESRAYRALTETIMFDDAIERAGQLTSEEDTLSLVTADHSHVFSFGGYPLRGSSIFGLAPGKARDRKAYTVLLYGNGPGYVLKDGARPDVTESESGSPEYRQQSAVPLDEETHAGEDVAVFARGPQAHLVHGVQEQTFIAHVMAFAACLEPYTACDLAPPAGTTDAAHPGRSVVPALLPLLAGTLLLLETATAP
# CYP2C9 activ – increases human cytochrome P450 2C9 activity | P11712 | recombinant CYP2C9, luciferin-H conversion, luminescence; active compounds read high; factor 1 = untreated enzyme, 0 = blocked | activation factor at 5 µM | 96,000 compounds, 1.4% hits;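 active = activation factor of 2 or more for CYP2C9 at a 5 µM dose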;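 note: 0 = sulfaphenazole-blocked wells and 1 = vehicle-only wells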
# CYP2C19 inh – blocks human cytochrome P450 2C19 | CYP2C19 Supersomes, luciferin-H EGE luminescence, 30 min | inhibition, % at 5 µM | P33261 | 96,000 compounds, 21% hits | AID 778;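 active = CYP2C19 inhibition above a set limit at 5 µM in the primary screen, cut at about 50% in these data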;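 note: plate controls were negative control wells for no effect and 2.5 mM tranylcypromine positive control for full effect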
# CYP2C19 act – increases human CYP2C19 enzyme activity; activation factor at 5 µM; AID 1025; 96,000 tested, under 10 active; P33261; recombinant CYP2C19, luciferin-H EGE luminescence; active compounds read high; 0 = fully inhibited enzyme, 1 = untreated enzyme;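 active = activation factor of at least 2 at 5 µM in the primary screen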;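 note: 0 = wells with 2.5 mM tranylcypromine and 1 = vehicle-only wells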
# CYP2C9 inh – inhibitors of human CYP2C9; CYP2C9 Supersomes, luciferin-H conversion, luminescence; P11712; 96,000 compounds, 20% hits; AID 777; inhibition, % at 5 µM;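 active = blocking of liver enzyme CYP2C9 beyond about 50% at 5 µM, limit read from the data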
# Numbers without * were called inactive. In the library only some 31% were active in any assay of this set; here they are far more common.
SMILES,PLAP activator,CYP2C9 activ,CYP2C19 inh,CYP2C19 act,CYP2C9 inh
Cn1c(Cn2nnc3ccccc32)nnc1SCC(=O)N1c2ccccc2CCc2ccccc21,1.6,0.4,40.2,0.6,63.5*
CC(C)(C)NC(=O)COC(=O)Cc1ccc(Cl)cc1,1.2,1.1,29.8,0.7,-8.9
O=C(CSc1nc2ccsc2c(=O)n1NC(=O)c1ccccc1)NCc1ccco1,1,0.4,59.5*,0.4,64.5*
Cn1c(=O)n(C/C=C/c2ccccc2)c(=O)c2c1nc1n2CCCN1c1ccc(F)cc1,1.6,0.6,30.5,0.7,37.9
CCOc1ccc(-c2cc(C(=O)N3CCN(C)CC3)c3ccccc3n2)cc1,1.6,0.8,-3.8,1,22.4
CCCCN1C(=O)C(NC(C)=O)c2cc(Br)ccc21 (stereo not given),1.5,0.8,78.7*,0.2,23.7
O=C(CN(Cc1cccs1)C(=O)CCC(=O)Nc1nccs1)NCc1ccccc1,0.9,0.4,78.0*,0.2,63.8*
CCn1c(NCc2cc(OC)ccc2OC)nc2ccccc21,0.9,0.4,78.3*,0.2,57.6*
C=CCNc1nc2c(c(=O)[nH]c(=O)n2C)n1CCCCC,0.9,0.9,6.3,0.9,9.2
O=C(Nc1ccc2oc(-c3ccncc3)nc2c1)c1cccs1,0.8,0.2,27.5,0.7,85.0*
CCOC(=O)C1CCCN(C(=O)c2ccc(OCC)cc2)C1 (stereo not given),1.2,0.9,37.8,0.6,6.2
Cc1ccc(C2=NN(C(=S)Nc3ccccc3)C(c3ccco3)C2)cc1 (stereo not given),0.8,0.5,23.7,0.8,52.2*
NC(=O)c1c(NC(=O)CSc2nnc(Cc3ccccc3)n2Cc2ccco2)sc2c1CCC2,1.1,0.4,24.9,0.8,63.6*
O=c1[nH]c(=O)n(C2CCCO2)cc1Br (stereo not given),0.9,1,-2.4,1,2.3
COC(=O)c1cc(Br)c(=O)n(CC(C)C)c1,1.1,0.9,27.0,0.7,6.3
COc1cc(CNc2ccccc2SC)cc(OC)c1OC,1.5,0.1,94.7*,0.1,89.4*
Cc1ccc(N(CC(=O)Nc2ccc(F)c(Cl)c2)S(=O)(=O)c2c(C)noc2C)cc1,1,0.9,0.9,1,7.1
CCOC(=O)c1cnc(NCc2ccccc2)nc1C,1,0.4,51.2*,0.5,61.6*
CCOc1cc(C(=O)O/N=C(\N)c2ccc([N+](=O)[O-])cc2)cc(OCC)c1OCC,0.8,0.8,5.0,0.9,20.1
O=C(CN(C(=O)CSc1nc2ccccc2o1)c1ccccc1)NC1CCCCC1,0.9,0.5,76.8*,0.2,49.9
Nc1nnc(N2CCc3ccccc32)s1,1.2,1.3,-12.6,1.1,-26.1
CCOC(=O)Cn1cc(C=O)c2ccccc21,0.9,1.1,-2.0,1,-13.0
CSc1nc(SCC(=O)NCc2ccco2)c2c3c(sc2n1)COC(C)(C)C3,1.3,0.7,12.3,0.9,25.7
CCOC(=O)CNC(=O)CSc1nnc(-c2cccc(C)c2)n1-c1ccc(OC)cc1,1.7,0.7,68.6*,0.3,31.1
CCC(=O)Nc1ccc2c(c1)ncn2-c1ccccc1,0.9,0.9,4.7,1,11.1
SMILES,PLAP activator,CYP2C9 activ,CYP2C19 inh,CYP2C19 act,CYP2C9 inh
Cn1c(=O)c2cc(S(=O)(=O)NC(C(=O)NCc3ccccn3)c3ccccc3)ccc2n(C)c1=O (stereo not given),1,1,-2.9,1,1.7
COc1cc(C(=O)NC2CC3CCCC(C2)N3CC(=O)Nc2ccccc2)cc(OC)c1OC (stereo not given),1.6,0,80.6*,0.2,97.1*
COCCN(C(=O)CN1CCCc2ccccc21)c1c(N)n(Cc2ccccc2)c(=O)[nH]c1=O,1.3,1,-1.8,1,-1.8
Cc1nc2ccccc2c(=O)n1/N=C/c1ccncc1,0.9,0.7,76.4*,0.2,27.0
CN1C(=O)/C(=C\c2ccccc2)Sc2ccc(C(=O)N3CCN(c4ccccn4)CC3)cc21,1.2,0.2,72.1*,0.3,76.6*
O=C(CNCC1CCCCC1)Nc1ccccc1N1CCCCC1,1.3,0.5,73.9*,0.3,48.0
O=[N+]([O-])c1ccccc1CNC(Cc1ccccc1)c1ccccc1 (stereo not given),0.7,0.6,90.0*,0.1,39.7
COc1ccccc1NCc1nnc(SCC(=O)N/N=C/c2ccco2)n1-c1ccc(Cl)cc1Cl,1.4,0.8,44.2,0.6,21.6
CN(CCO)c1nc(N)c2c(N)nc3c(c2c1C#N)CC(=O)N3C1CCCC1,0.9,0.3,44.0,0.6,74.6*
CCc1nnc(NC(=O)CSc2nnc(CNc3cccc(C)c3)n2-c2ccccc2)s1,1.5,0.2,51.1*,0.5,76.7*
Cc1ccc(CCNC(=O)C2CCCN(c3nc4ccccc4o3)C2)cc1 (stereo not given),1,0.5,60.9*,0.4,50.4*
Cc1ccc2c(c1)N(CC(=O)N1CCCc3ccccc31)C(=O)CO2,0.9,0.9,34.4,0.7,10.5
C=CCOc1ccc2c(c1)c(S(=O)(=O)c1ccc(C)cc1)cn2COC,1.6,0.6,89.1*,0.1,37.2
Cc1ccc(CCNC(=O)C2CCCN(S(=O)(=O)c3cnc[nH]3)C2)cc1 (stereo not given),1.2,0.2,87.1*,0.1,77.7*
O=C(CSc1nc2ncc(Br)cc2[nH]1)Nc1ccc2c(c1)OCO2,1,0,71.5*,0.3,96.2*
CC(=NCc1ccncc1)C1=C(O)c2ccccc2C1=O,0.9,0.2,65.3*,0.3,83.3*
COc1ccc(OCC(=O)N2CCN(c3nnc(-c4ccccc4)c4ccccc34)CC2)cc1,1.5,0.6,50.0*,0.5,42.6
CCOC(=O)CSc1nc2ccccc2n1CC(=O)N1CCN(c2ccccc2)CC1,1.2,0.8,2.9,1,20.8
CC1(C)CC(=O)c2c(-c3cccs3)n[nH]c2C1,1.2,0.5,79.0*,0.2,51.7*
COc1cc(NC(=O)c2ccc(Br)o2)ccc1NC(=O)c1ccccc1Cl,1.4,0.2,98.3*,0,77.0*
COc1ccc(-c2oc3ncn4nc(COc5ccccc5)nc4c3c2-c2ccc(OC)cc2)cc1,1.1,0.7,-5.1,1.1,27.8
O=C1c2ccccc2C(=O)N1CCC1=CCCCC1,1,0.8,61.3*,0.4,19.5
CCOC(=O)Cn1nnc2c(sc3nc4c(c(-c5ccccc5)c32)CCC4)c1=O,1.1,1,-13.8,1.1,-1.0
COc1ccc(N(CC(=O)Nc2cccc(C(=O)O)c2)S(=O)(=O)c2c(C)noc2C)cc1,1.2,0.3,3.6,1,67.6*
CC1CCc2nn(CC(=O)Nc3c(F)cc(F)cc3Br)cc2C1 (stereo not given),1.2,0.4,43.1,0.6,62.2*
Cn1c2ccccc2c(=O)n2c(=O)c3ccccc3cc12,1,0.4,68.0*,0.3,55.8*
CC(NC(=O)c1cccc(F)c1)C(c1cccs1)N1CCN(C)CC1 (stereo not given),1.1,0.9,9.3,0.9,6.4

# Source: PubChem BioAssay
